Our source for the binding signal values is PMC7862700, “An all-to-all approach to the identification of sequence-specific readers for epigenetic DNA modifications on cytosine”.

Experiment in all cases: DAPPL (digital affinity profiling via proximity ligation, sequencing); 10 mM Tris-HCl pH 7.5, 50 mM NaCl, 1 mM DTT, 4% glycerol, room temperature, 30 min; GST-TFs on glutathione beads, 16-mer random dsDNA library, 0.1% formaldehyde crosslink after washing; high values mean tight binding
The target of experiment [1] is T1, FLI1 (Homo sapiens, UniProt Q01543 1-452).
T1 sequence: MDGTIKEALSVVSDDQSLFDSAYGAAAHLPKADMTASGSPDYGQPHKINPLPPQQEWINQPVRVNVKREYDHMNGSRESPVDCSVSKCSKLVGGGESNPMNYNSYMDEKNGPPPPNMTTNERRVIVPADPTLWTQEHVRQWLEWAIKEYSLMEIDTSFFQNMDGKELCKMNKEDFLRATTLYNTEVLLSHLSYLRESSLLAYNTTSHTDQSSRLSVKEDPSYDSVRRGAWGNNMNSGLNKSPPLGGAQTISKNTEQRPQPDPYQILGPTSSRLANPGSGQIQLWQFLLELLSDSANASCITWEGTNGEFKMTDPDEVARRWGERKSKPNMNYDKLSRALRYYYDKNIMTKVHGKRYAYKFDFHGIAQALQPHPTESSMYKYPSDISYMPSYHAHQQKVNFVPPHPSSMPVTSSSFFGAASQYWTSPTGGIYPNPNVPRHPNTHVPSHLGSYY
As to conditions: protein: recombinant; tags: N-terminal GST; dsDNA, one strand shown. Summed up:
(§1)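 Human transcription factors were made in yeast as GST fusions, captured on glutathione beads and barcoded with DNA. With a tag-only sample included, the pool was incubated with 200 nmole of a random double-stranded 16-mer DNA library in Tris/NaCl/DTT/glycerol buffer at room temperature for 30 min, then crosslinked with 0.1% formaldehyde after washing, ligated by proximity, amplified and sequenced. For binding signal, each hexamer's read frequency for a factor is divided by its frequency for the tag-only sample.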

Experiment [2] addresses T2, ELK1 (Homo sapiens, UniProt P19419 1-428).
T2 sequence: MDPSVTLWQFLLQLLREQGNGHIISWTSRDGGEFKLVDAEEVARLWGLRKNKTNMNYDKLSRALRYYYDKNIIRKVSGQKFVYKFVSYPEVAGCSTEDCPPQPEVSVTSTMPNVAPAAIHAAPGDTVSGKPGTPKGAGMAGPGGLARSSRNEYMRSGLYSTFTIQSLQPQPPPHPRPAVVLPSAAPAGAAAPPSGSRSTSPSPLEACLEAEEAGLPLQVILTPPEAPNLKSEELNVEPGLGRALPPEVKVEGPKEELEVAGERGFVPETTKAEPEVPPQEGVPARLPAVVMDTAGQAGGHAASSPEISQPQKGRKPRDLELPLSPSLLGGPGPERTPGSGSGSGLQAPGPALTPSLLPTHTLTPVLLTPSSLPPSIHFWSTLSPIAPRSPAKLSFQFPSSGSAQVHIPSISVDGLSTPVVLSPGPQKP
The settings on record: protein: recombinant; tags: N-terminal GST; dsDNA, one strand shown. Summed up:
as §1

For experiment [3], the target named is T3, GABPA (Homo sapiens, UniProt Q06546 1-454).
T3 sequence: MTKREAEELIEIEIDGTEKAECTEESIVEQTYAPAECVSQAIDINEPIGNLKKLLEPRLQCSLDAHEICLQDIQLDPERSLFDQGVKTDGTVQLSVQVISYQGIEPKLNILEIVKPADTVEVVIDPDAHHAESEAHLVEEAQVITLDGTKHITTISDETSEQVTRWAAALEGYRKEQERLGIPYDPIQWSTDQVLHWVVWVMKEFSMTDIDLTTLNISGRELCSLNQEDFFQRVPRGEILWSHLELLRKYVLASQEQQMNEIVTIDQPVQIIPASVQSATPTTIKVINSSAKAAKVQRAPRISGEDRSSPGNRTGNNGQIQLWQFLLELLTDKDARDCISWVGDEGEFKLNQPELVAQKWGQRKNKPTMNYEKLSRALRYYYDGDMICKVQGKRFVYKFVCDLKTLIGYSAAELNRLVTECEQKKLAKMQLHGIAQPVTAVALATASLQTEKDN
The settings on record: protein: recombinant; tags: N-terminal GST; dsDNA, one strand shown. Summed up:
as §1

Experiment [4] deals with T4, ERG (Homo sapiens, UniProt P11308 1-479).
T4 sequence: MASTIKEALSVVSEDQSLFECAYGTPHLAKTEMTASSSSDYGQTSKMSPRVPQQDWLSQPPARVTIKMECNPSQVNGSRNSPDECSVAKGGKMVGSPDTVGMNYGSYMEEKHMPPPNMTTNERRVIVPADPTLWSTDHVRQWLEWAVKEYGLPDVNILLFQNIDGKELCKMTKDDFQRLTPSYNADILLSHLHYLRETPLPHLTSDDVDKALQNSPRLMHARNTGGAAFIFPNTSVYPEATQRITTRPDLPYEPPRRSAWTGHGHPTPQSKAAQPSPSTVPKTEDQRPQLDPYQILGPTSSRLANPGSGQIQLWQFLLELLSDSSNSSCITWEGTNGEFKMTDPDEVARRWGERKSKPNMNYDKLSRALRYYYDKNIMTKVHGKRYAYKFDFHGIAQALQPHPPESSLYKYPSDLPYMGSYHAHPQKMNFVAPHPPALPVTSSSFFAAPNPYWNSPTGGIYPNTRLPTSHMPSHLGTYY
The settings on record: protein: recombinant; tags: N-terminal GST; dsDNA, one strand shown. Summed up: as §1

Experiment [5] deals with ELF1 (Homo sapiens, UniProt P32519 1-619). As to conditions: protein: recombinant; tags: N-terminal GST; dsDNA, one strand shown. Summed up: as §1
Sequence of ELF1 (P32519 whole entry): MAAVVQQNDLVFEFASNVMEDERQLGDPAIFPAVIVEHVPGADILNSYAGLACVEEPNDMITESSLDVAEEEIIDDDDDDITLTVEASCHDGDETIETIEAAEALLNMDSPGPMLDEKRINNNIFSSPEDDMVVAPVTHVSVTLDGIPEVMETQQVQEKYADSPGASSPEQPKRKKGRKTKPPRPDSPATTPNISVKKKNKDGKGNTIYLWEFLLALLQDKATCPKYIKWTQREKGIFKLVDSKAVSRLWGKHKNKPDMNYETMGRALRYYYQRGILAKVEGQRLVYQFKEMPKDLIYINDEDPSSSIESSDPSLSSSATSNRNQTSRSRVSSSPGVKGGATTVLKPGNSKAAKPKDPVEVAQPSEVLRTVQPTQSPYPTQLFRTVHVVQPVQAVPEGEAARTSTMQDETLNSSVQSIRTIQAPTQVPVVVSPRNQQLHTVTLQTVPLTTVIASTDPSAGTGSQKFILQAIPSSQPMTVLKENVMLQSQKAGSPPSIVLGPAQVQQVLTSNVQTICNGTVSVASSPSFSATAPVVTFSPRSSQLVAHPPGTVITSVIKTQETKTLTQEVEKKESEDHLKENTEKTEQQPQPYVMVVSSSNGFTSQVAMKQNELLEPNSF
In experiment [6] the target is T5, EHF (Homo sapiens, UniProt Q9NZC4 1-300).
T5 sequence: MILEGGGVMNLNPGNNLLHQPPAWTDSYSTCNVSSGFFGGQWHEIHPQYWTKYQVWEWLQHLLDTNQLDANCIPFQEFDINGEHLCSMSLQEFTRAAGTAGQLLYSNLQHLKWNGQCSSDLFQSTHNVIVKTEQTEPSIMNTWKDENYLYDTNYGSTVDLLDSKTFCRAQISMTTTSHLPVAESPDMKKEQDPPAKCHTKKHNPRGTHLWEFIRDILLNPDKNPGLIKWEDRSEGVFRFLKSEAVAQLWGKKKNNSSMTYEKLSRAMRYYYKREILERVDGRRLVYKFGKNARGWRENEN
The settings on record: protein: recombinant; tags: N-terminal GST; dsDNA, one strand shown. The essentials:
as §1

In experiment [7] the target is SPI1 (Homo sapiens, UniProt P17947 1-270). The settings on record: protein: recombinant; tags: N-terminal GST; dsDNA, one strand shown. Summed up:
as §1

The target in experiment [8] is SPIB (Homo sapiens, UniProt Q01892 1-262). As to conditions: protein: recombinant; tags: N-terminal GST; dsDNA, one strand shown. The essentials: as §1
Sequence of SPIB (Q01892 whole entry): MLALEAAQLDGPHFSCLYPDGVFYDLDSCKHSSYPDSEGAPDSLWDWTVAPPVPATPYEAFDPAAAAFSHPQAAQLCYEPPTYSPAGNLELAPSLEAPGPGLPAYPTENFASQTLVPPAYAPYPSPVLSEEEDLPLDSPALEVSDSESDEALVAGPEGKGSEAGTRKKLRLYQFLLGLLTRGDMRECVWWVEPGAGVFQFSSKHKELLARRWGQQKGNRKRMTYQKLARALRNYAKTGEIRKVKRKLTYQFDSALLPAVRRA
Experiment [9] concerns the target T6, ELK3 (Homo sapiens, UniProt P41970 1-407).
T6 sequence: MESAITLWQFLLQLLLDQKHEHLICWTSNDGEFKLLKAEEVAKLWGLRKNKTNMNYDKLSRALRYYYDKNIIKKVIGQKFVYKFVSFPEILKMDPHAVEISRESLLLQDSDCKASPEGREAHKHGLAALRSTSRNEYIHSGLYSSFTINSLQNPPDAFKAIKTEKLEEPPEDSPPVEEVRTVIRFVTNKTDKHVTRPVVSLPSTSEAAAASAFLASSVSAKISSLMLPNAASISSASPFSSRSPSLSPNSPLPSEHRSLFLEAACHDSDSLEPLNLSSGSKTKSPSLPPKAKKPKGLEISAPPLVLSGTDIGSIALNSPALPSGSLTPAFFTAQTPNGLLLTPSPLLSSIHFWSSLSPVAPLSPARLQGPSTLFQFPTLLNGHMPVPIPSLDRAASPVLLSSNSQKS
As to conditions: protein: recombinant; tags: N-terminal GST; dsDNA, one strand shown. The essentials:
as §1

The target of experiment [10] is T7, FEV (Homo sapiens, UniProt Q99581 1-238).
T7 sequence: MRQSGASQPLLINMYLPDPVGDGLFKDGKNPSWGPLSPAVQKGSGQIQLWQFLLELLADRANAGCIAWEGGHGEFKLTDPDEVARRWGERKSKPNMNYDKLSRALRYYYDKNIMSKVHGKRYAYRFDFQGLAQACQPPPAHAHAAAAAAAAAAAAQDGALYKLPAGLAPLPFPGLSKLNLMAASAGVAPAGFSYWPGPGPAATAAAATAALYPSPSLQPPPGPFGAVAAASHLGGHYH
As to conditions: protein: recombinant; tags: N-terminal GST; dsDNA, one strand shown. The essentials:
as §1

Experiment [11] deals with ETV5 (Homo sapiens, UniProt P41161 1-510). The settings on record: protein: recombinant; tags: N-terminal GST; dsDNA, one strand shown. The essentials:
as §1

Experiment [12] deals with HSF1 (Homo sapiens, UniProt Q00613 1-529). The settings on record: protein: recombinant; tags: N-terminal GST; chain copies: 3; dsDNA, one strand shown. The essentials:
as §1

Experiment [13] addresses T8, SPIC (Homo sapiens, UniProt Q8N5J4 1-248).
T8 sequence: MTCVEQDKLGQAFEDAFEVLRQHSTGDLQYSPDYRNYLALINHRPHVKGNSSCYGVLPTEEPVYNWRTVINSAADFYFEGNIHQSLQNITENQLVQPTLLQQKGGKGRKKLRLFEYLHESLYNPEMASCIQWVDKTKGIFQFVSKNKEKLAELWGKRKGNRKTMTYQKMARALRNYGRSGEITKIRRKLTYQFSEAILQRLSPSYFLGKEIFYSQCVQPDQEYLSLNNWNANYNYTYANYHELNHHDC
As to conditions: protein: recombinant; tags: N-terminal GST; dsDNA, one strand shown. The essentials: as §1

Experiment [14] has as its target ELF4 (Homo sapiens, UniProt Q99607 1-663). The settings on record: protein: recombinant; tags: N-terminal GST; dsDNA, one strand shown. Summed up: as §1
In experiment [15] the target is T9, ELK4 (Homo sapiens, UniProt P28324-2 1-405).
T9 sequence: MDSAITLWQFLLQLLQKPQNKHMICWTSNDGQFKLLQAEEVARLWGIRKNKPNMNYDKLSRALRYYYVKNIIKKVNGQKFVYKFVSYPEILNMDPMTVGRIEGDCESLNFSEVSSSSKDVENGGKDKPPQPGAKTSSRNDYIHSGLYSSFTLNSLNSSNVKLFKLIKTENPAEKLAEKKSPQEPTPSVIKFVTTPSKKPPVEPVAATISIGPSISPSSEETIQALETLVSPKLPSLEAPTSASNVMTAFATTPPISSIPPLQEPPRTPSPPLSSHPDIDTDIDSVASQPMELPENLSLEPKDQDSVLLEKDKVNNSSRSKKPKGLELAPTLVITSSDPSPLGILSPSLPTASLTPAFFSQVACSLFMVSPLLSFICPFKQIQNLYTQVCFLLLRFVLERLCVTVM
The settings on record: protein: recombinant; tags: N-terminal GST; dsDNA, one strand shown. Summed up:
as §1

For experiment [16], the target named is T10, ETV2 (Homo sapiens, UniProt O00321 1-342).
T10 sequence: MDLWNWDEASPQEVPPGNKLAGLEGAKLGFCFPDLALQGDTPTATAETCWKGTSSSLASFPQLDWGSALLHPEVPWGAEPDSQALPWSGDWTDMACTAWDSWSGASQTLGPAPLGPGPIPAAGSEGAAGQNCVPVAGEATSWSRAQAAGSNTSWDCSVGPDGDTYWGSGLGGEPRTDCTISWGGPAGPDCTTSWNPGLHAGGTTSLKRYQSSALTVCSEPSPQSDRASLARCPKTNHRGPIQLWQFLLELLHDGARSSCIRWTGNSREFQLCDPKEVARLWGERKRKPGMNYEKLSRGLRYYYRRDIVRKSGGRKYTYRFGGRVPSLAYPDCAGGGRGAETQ
The settings on record: protein: recombinant; tags: N-terminal GST; dsDNA, one strand shown. The essentials:
as §1

The target in experiment [17] is T11, ELF3 (Homo sapiens, UniProt P78545 1-371).
T11 sequence: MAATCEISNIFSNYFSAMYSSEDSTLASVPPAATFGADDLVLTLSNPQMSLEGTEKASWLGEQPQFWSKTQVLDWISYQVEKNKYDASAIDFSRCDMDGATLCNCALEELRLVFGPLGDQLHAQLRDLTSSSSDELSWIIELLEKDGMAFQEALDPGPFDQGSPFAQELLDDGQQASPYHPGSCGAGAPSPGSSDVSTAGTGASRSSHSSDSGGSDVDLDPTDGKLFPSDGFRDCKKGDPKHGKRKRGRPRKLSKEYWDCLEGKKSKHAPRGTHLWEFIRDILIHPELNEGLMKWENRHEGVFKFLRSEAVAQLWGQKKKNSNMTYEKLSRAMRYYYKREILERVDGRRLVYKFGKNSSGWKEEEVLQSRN
As to conditions: protein: recombinant; tags: N-terminal GST; dsDNA, one strand shown. The essentials:
as §1

The target in experiment [18] is ETV1 (Homo sapiens, UniProt P50549 1-477). As to conditions: protein: recombinant; tags: N-terminal GST; dsDNA, one strand shown. Summed up: as §1
Sequence of ETV1 (P50549 whole entry): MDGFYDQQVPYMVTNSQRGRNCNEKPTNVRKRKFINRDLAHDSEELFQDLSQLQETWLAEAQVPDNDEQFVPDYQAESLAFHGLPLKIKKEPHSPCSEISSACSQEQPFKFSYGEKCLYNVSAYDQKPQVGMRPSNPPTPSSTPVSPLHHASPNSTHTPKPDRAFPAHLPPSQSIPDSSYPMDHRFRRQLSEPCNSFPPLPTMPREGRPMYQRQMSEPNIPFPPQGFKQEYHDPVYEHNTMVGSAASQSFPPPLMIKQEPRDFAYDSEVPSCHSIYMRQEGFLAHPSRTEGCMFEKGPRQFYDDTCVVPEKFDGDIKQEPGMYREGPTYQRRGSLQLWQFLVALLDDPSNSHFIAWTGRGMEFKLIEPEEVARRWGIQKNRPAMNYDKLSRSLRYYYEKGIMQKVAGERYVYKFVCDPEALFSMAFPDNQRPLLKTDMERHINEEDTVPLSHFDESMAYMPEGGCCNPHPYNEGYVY

Sequence of HSF1 (Q00613 whole entry): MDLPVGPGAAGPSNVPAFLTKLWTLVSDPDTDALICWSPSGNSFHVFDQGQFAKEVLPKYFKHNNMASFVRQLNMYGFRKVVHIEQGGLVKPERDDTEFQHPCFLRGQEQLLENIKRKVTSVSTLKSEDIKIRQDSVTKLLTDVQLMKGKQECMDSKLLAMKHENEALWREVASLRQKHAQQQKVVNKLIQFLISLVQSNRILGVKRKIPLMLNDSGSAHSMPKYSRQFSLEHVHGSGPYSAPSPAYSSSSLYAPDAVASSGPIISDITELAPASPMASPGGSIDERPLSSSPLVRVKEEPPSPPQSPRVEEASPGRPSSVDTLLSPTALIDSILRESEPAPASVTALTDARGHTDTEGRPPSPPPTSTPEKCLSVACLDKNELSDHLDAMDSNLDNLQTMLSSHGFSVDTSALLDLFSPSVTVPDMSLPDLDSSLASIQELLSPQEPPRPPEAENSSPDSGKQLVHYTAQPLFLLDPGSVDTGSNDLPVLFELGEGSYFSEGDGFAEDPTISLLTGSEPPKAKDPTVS
Sequence of ELF4 (Q99607 whole entry): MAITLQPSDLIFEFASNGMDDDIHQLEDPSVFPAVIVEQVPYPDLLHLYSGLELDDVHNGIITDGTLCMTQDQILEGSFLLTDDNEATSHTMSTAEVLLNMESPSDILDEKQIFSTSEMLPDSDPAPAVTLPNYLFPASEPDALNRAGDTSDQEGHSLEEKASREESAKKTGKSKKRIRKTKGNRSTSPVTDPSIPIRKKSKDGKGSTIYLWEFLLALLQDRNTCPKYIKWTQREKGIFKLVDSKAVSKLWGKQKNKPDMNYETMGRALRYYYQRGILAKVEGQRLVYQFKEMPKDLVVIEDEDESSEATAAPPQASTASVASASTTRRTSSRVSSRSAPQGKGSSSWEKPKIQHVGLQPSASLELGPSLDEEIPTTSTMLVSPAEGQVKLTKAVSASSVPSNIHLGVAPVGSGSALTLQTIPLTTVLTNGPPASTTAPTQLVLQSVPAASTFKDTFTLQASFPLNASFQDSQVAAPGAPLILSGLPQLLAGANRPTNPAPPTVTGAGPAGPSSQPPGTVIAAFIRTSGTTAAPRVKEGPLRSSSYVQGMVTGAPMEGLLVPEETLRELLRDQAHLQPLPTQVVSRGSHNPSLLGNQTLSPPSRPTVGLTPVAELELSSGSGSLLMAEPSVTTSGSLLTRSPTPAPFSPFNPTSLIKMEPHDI
Sequence of ETV5 (P41161 whole entry): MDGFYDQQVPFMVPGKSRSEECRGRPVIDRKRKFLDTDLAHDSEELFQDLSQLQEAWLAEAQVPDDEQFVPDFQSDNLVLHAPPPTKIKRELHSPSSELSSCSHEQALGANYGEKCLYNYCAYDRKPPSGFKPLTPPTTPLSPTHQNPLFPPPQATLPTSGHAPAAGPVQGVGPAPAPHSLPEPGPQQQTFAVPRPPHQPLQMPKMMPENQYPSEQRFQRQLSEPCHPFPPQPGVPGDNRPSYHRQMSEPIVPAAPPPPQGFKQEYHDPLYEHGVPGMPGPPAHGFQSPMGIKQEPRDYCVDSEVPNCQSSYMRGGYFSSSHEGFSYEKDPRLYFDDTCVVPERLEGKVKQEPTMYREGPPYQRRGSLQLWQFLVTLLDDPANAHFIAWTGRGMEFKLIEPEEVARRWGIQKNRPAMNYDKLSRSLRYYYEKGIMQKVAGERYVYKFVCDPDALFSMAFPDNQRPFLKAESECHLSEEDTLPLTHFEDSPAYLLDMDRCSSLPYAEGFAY

As for TAGGAA, the binding signal in experiment [1] is 1.07 fold enrichment (6-mer frequency, TF over GST control); in experiment [2], 1 fold enrichment (6-mer frequency, TF over GST control); in experiment [3] it was 1.04 fold enrichment (6-mer frequency, TF over GST control); in experiment [4], 1.17 fold enrichment (6-mer frequency, TF over GST control); in [5], 1.03 fold enrichment (6-mer frequency, TF over GST control); in experiment [6], 1.25 fold enrichment (6-mer frequency, TF over GST control). Further, the binding signal in experiment [7] is 1.23 fold enrichment (6-mer frequency, TF over GST control); in experiment [8] it was 1.28 fold enrichment (6-mer frequency, TF over GST control); in experiment [9] it was 1.03 fold enrichment (6-mer frequency, TF over GST control); in [10], 1.06 fold enrichment (6-mer frequency, TF over GST control); in experiment [11], 1.19 fold enrichment (6-mer frequency, TF over GST control); in experiment [12] it was 1.11 fold enrichment (6-mer frequency, TF over GST control). In addition, the binding signal is 1.27 fold enrichment (6-mer frequency, TF over GST control) in experiment [13]; 1.09 fold enrichment (6-mer frequency, TF over GST control) in [14]; 1.01 fold enrichment (6-mer frequency, TF over GST control) in experiment [15]; 1.2 fold enrichment (6-mer frequency, TF over GST control) in experiment [16]; 1.2 fold enrichment (6-mer frequency, TF over GST control) in experiment [17]; 1.13 fold enrichment (6-mer frequency, TF over GST control) in experiment [18].
